Drawing on the supplement of paper PMC10849652, this text covers log2 fold change for 15 targets.

What all share (assay): log2 fold change, soluble protein after heating vs DMSO (PISA); higher = thermal stabilisation; K562 cells, 10 uM, 30 min; active = over 0.2 and 3.5 SD of the protein, either way, in both replicates (recomputed)
Compound in experiment [1]: C#Cc1cccc(Nc2ncnc3cc(OCCOC)c(OCCOC)cc23)c1 [erlotinib]
Summed up:
(§1)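 K562 cells at 2×10^6 cells/mL were exposed to 10 μM compound for 30 min, then aliquots were heated for 3 min across 48°C-58°C, pooled, and extracted in PBS containing 0.5% NP-40 at 4°C. The supernatant after 21,000xg for 90 min was taken as soluble protein and measured by TMTpro 16plex LC-MS/MS with channel sums equalised. Thermal stability is reported relative to control samples, with values from duplicates. Fold changes are given on a log2 scale.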

Compound in experiment [2]: C/C(=N\NC(=O)C1=CC(=CC=C1)S(=O)(=O)N2CCOCC2)/C3=C(C=CC(=C3)Cl)O
Summed up: as §1

Compound in experiment [3]: C1=CC(=C(C=C1Cl)C2=NC3=NC=CN=C3C(=N2)NC4=CC=NC=C4)F
Summed up: as §1

Compound in experiment [4]: C1=CC(=CC=C1C2=NC3=C(N2)C=C(C=C3)C(=O)N)OC4=CC=C(C=C4)Cl
Summed up: as §1

Compound in experiment [5]: C1=CC2=C(C=CC(=C2)/C=C\3/C(=O)NC(=NCC4=CC=CS4)S3)N=C1
In outline:
as §1

Compound in experiment [6]: C1=CC2=NC=CN=C2C=C1/C=C/3\C(=O)NC(=O)S3
In outline: as §1

Compound in experiment [7]: C1=CC=C(C=C1)C2=NC(=C(N2)C3=CC=NC=C3)C4=CC(=C(C=C4)Cl)O
In outline: as §1

Compound in experiment [8]: C1=CC=C2C(=C1)C3=NNC4=CC=CC(=C43)C2=O
In outline: as §1

Compound in experiment [9]: C1CCN(C1)C(=O)NC2=CC=CC(=C2)NC3=NC=C(C(=N3)NCCC4=CN=CN4)Br
Summed up: as §1

Compound in experiment [10]: C1CN(CCC1(CC2=CC=C(C=C2)Cl)N)C3=NC=NC4=C3C=CN4
In outline: as §1

About 7,900 targets were measured; listed, in parts, are those with a hit and a random draw of the rest. About 0.6% of all pairs of compound and target were hits. A number with no mark means an inactive call.

UniProt Q9H3M7, sequence (Q9H3M7 whole entry, looked up): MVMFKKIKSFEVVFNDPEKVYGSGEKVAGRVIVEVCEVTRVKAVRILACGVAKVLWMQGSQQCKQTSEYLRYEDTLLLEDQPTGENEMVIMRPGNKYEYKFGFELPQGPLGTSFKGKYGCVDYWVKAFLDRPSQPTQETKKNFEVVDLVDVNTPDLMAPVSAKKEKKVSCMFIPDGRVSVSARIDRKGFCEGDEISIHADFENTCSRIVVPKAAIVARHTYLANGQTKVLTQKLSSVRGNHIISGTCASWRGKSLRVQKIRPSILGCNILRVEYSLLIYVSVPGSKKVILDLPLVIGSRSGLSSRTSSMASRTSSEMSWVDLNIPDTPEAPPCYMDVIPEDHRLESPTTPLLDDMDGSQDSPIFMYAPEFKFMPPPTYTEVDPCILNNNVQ
UniProt O94967, sequence (O94967 whole entry, looked up): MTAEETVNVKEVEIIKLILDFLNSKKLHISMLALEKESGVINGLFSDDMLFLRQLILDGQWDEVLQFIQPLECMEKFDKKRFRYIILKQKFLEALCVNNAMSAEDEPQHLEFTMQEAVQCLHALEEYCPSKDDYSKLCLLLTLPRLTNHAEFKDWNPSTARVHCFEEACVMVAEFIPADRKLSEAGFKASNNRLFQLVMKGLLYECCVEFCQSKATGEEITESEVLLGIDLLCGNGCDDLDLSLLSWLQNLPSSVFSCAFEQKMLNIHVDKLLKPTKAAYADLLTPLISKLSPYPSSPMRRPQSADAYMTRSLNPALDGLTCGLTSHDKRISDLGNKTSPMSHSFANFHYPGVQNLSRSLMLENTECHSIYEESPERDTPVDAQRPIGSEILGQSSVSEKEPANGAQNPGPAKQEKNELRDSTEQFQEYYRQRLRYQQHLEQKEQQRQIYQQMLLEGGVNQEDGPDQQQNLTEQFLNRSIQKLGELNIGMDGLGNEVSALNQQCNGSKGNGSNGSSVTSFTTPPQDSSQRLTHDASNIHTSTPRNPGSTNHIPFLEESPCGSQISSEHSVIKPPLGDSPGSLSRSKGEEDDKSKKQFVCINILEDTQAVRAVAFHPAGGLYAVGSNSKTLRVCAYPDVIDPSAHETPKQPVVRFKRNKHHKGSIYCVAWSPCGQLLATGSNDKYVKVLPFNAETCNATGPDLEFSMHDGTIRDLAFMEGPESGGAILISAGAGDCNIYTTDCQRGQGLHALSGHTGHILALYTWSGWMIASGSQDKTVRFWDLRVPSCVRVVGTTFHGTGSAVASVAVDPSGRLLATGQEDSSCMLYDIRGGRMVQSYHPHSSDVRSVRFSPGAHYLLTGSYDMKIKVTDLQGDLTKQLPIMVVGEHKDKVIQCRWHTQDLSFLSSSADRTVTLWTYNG
UniProt Q9Y5L0, sequence (Q9Y5L0 whole entry, looked up): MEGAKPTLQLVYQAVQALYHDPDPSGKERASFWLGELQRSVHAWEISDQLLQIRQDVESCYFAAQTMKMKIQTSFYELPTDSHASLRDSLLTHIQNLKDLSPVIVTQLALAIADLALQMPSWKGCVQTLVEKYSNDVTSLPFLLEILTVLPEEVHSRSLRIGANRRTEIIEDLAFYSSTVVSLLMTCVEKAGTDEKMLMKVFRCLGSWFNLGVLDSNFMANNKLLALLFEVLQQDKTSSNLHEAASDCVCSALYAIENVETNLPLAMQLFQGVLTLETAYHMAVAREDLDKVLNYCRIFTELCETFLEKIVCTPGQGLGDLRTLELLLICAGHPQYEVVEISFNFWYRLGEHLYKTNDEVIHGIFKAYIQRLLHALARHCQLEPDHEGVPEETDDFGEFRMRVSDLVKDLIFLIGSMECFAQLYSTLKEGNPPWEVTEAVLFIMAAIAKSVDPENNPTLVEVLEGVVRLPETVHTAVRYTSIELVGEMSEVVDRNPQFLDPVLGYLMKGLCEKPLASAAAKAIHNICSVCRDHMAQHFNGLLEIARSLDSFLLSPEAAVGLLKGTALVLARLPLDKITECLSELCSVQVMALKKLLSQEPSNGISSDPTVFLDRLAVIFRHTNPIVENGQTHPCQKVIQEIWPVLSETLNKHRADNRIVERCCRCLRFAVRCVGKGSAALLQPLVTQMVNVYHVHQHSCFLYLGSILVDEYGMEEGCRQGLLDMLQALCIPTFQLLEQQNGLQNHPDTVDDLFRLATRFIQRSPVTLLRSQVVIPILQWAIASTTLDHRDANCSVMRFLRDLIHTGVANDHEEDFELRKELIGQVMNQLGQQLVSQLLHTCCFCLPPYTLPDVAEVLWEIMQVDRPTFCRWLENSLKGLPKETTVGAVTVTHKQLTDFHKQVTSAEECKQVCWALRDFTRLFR
UniProt Q9H4A3, sequence (Q9H4A3 whole entry, looked up): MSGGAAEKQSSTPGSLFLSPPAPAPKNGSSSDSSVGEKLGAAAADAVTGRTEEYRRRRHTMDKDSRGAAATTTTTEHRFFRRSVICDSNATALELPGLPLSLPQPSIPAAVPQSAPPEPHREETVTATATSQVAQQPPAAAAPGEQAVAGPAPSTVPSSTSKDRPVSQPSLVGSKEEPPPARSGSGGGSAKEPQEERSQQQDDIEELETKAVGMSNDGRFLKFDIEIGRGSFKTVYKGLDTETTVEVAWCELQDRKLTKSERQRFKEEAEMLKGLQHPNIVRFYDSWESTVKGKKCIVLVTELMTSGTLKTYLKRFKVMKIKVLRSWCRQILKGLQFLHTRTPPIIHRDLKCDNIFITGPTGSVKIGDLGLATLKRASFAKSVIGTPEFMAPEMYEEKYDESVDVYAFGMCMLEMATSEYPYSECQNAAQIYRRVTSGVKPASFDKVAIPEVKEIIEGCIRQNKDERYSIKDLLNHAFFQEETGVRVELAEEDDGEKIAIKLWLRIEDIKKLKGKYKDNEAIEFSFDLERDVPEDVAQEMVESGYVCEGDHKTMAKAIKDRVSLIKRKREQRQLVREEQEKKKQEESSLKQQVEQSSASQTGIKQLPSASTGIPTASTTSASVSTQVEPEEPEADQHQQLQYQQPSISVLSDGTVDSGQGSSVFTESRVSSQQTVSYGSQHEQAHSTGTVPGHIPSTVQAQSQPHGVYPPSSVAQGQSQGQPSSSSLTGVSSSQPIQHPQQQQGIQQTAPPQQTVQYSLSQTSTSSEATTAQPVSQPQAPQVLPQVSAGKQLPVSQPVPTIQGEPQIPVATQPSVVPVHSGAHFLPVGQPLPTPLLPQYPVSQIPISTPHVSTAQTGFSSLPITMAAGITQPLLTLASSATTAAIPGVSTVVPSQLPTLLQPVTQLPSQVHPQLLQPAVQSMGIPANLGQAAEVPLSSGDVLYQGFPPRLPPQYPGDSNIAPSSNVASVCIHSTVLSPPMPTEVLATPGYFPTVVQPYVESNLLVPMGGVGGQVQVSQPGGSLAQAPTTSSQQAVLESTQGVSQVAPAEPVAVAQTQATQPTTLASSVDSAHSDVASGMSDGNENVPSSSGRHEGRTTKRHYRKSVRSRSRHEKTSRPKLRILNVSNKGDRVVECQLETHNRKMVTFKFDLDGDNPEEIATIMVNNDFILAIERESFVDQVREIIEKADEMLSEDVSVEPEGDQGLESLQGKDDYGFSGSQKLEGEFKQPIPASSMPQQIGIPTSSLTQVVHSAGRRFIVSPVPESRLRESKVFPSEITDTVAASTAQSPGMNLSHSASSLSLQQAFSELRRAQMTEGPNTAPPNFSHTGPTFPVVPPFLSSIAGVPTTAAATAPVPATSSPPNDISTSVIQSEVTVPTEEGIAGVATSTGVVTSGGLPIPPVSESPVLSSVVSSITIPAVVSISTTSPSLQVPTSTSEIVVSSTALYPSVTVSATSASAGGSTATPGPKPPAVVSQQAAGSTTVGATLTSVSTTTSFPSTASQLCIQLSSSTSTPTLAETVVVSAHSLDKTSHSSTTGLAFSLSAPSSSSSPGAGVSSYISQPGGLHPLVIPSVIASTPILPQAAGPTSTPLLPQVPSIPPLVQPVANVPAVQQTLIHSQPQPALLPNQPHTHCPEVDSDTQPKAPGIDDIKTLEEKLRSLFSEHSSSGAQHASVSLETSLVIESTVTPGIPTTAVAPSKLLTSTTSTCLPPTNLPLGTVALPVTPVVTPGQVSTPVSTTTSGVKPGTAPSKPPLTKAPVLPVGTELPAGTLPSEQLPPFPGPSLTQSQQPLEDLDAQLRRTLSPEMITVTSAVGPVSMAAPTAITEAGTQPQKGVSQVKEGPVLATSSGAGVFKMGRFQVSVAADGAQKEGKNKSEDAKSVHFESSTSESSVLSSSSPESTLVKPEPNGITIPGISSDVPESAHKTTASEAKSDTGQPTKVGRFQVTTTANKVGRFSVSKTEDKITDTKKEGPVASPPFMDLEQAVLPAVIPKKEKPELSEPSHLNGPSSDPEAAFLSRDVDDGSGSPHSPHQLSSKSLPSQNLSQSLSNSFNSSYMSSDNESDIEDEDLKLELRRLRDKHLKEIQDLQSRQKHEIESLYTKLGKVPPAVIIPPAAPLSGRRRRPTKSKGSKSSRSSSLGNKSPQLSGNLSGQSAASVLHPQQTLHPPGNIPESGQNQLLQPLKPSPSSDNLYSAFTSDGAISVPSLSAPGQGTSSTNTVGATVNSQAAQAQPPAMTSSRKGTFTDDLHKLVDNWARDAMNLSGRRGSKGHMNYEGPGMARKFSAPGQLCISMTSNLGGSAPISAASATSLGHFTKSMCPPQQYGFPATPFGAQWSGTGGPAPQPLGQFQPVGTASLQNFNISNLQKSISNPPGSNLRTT
UniProt O75554, sequence (O75554 whole entry, looked up): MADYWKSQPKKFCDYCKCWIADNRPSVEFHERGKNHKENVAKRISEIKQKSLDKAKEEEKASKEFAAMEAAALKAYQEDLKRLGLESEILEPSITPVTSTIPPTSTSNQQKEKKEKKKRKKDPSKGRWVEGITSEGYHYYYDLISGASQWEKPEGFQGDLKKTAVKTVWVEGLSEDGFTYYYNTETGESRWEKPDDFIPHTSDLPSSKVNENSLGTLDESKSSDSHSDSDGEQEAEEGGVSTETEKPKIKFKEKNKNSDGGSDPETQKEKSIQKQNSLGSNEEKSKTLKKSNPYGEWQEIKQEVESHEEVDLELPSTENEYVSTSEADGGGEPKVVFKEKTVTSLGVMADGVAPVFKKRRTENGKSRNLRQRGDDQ

For TNPO2 (UniProt O14787), the log2 fold change is 0.075 in experiment [1]; 0.115 in experiment [2]; 0.033 in experiment [3]; -0.064 in [4]; 0.077 in [5]; 0.017 in experiment [6]. Besides, the log2 fold change in [7] is 0.018; in experiment [8], -0.008; in [9], 0.027; in experiment [10], -0.008.

On to UTP14A (UniProt Q9BVJ6), for which the log2 fold change is -0.142 in [1]; -0.15 in experiment [2]; -0.301 in experiment [3]; 0.06 in [4]; -0.075 in [5]; -0.005 in experiment [6]. Also, the log2 fold change in [7] was -0.06; in experiment [8], -0.045; in experiment [9], 0.006; in experiment [10] it was -0.155.

As to TOM1 isoform 2 (UniProt O60784), the log2 fold change is 0.012 in [1]; 0.014 in experiment [2]; 0.107 in [3]; -0.04 in [4]; -0.006 in [5]; -0.016 in experiment [6]. For the same target, the log2 fold change is -0.053 in experiment [7], 0.004 in experiment [8], -0.023 in experiment [9] and 0.014 in [10].

On to TXN2 (UniProt Q99757), for which the log2 fold change in [1] is -0.035; in experiment [2] it was -0.022; in [3] it was 0.093; in [4], -0.032; in experiment [5], 0.086; in experiment [6], 0.098. Besides, the log2 fold change is -0.02 in experiment [7], 0.029 in experiment [8], 0.029 in experiment [9] and 0.005 in [10].

In the case of UFL1 (UniProt O94874), the log2 fold change in [1] is 0.06; in experiment [2], 0.075; in experiment [3] it was 0.037; in experiment [4] it was -0.03; in experiment [5], 0.021; in experiment [6], 0.021. In addition, the log2 fold change in [7] was 0.069; in experiment [8], 0.096; in [9], -0.012; in [10] it was -0.101.

Turning to TXNIP (UniProt Q9H3M7), the log2 fold change in experiment [1] is 0.013; in experiment [2] it was 0.017; in experiment [3] it was 0.082; in [4] it was 0.025; in [5], 0.108; in experiment [6], 0.124. Also, the log2 fold change in [7] is 0.141; in [8] it was 0.034; in [9], 0.137; in [10], 0.041.

For the target UBA6, the log2 fold change in experiment [1] was 0.011; in experiment [2] it was 0.099; in [3] it was 0.06; in experiment [4], 0.038; in experiment [5], 0.014; in [6], -0.037. For the same target, the log2 fold change in experiment [7] is 0.014; in experiment [8], 0.015; in experiment [9] it was -0.024; in [10], -0.015.

On to WNK1 isoform 7 (UniProt Q9H4A3), for which the log2 fold change was 0.043 in [1]; 0.014 in experiment [2]; 0.012 in experiment [3]; -0.003 in experiment [4]; 0.026 in [5]; 0.006 in experiment [6]. For the same target, the log2 fold change in experiment [7] was -0.046; in experiment [8], 0.021; in [9], -0.028; in experiment [10] it was -0.02.

Turning to XPO6 (UniProt Q96QU8), the log2 fold change in experiment [1] was 0.07; in experiment [2], 0.056; in [3], -0.465 (active); in experiment [4], -0.055; in experiment [5] it was 0.093; in [6], -0.15. The log2 fold change is -0.01 in experiment [7], -0.008 in experiment [8], 0.087 in experiment [9] and 0.02 in experiment [10].

USP9X (UniProt Q93008): the log2 fold change was 0.012 in experiment [1]; 0.06 in experiment [2]; -0.012 in experiment [3]; -0.029 in [4]; 0.026 in experiment [5]; 0.008 in [6]. Also, the log2 fold change in experiment [7] was 0.013; in [8] it was -0.033; in experiment [9] it was 0.002; in experiment [10] it was -0.002.

For the target TNPO3 (UniProt Q9Y5L0), the log2 fold change in experiment [1] is -0.01; in experiment [2], 0.132; in [3], 0.068; in experiment [4] it was -0.009; in experiment [5] it was -0.014; in [6], 0.029. Also, the log2 fold change in experiment [7] was 0.023; in experiment [8], -0.007; in [9], 0.004; in experiment [10], -0.03.

As to WDR47 (UniProt O94967), the log2 fold change in experiment [1] is 0.038; in [2] it was 0.065; in experiment [3], -0.014; in experiment [4], -0.002; in experiment [5], -0.002; in experiment [6], 0.06. Further, the log2 fold change in experiment [7] is 0.047; in experiment [8] it was 0; in [9], 0.013; in experiment [10], 0.006.

Regarding WDCP (UniProt Q9H6R7), the log2 fold change in experiment [1] was 0.083; in [2], -0.003; in [3] it was 0.058; in [4] it was 0.065; in experiment [5], -0.015; in experiment [6], 0.134. The log2 fold change in experiment [7] was -0.022; in experiment [8], -0.068; in experiment [9], -0.012; in experiment [10] it was -0.011.

WBP4 (UniProt O75554): the log2 fold change was 0 in experiment [1]; -0.07 in experiment [2]; 0.04 in experiment [3]; 0.009 in experiment [4]; -0.082 in experiment [5]; 0.031 in [6]. The log2 fold change was -0.059 in experiment [7], -0.055 in experiment [8], 0.031 in experiment [9] and 0.036 in [10].

For the target TUBAL3 (UniProt A6NHL2), the log2 fold change in [1] is 0.092; in [2], 0.096; in experiment [3], 0.099; in experiment [4], 0.018; in experiment [5], 0.048; in experiment [6], 0.004. Further, the log2 fold change was 0.031 in experiment [7], -0.034 in [8], -0.046 in [9] and 0.145 in [10].
